High-throughput results from PubChem BioAssay.
tim10-1 inh – growth inhibitors of tim10-1 mutant yeast, primary screen, luminescence, uHTS. AID 463190, 2010. 2.2% of 330,000 active. S. cerevisiae tim10-1 ts strain growth, BacTiter-Glo, 24 h. inhibition, % at 20 µM;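 active = inhibition of at least 40%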;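 also: mutant grown at 25 °C; 0% = DMSO wells with yeast and 100% = wells holding no yeast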
TIM10 inh – growth inhibitors of isogenic TIM10 control yeast, primary screen, counter-screen for tim10-1 yeast inhibitor project, luminescence, uHTS; S. cerevisiae TIM10 strain growth, BacTiter-Glo luminescence, 24 h; inhibition, % at 10 µM; 1.4% of 330,000 active; AID 463195, 2010;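 active = inhibition of 40% or more at the single tested concentration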;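 also: wild-type TIM10 isogenic control strain grown at permissive 25 °C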
NALP1 yeast inh – NALP1 inflammasome inhibitors in reconstituted yeast, colorimetric, S. cerevisiae, triplicate retest. S. cerevisiae NALP1/ASC/caspase-1 growth, X-gal OD620, 72 h. inhibition, % at 10 µM. 0.61% of 280,000 active; in the data active = inhibition mostly above about 24%, no sharp cut-off; inactive = mostly below about 32%
NLRP3 yeast inh – NALP3 inflammasome inhibitors in reconstituted yeast, primary screen, luminescence, uHTS; Yeast reconstituted NLRP3/ASC/caspase-1, beta-gal luminescence, 24 h; inhibition, % at 10 µM; 0.39% of 330,000 active;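 active = inhibition of 50% or more; inactive = inhibition below 50%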;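 also: plate controls were induced DMSO wells for no effect and uninduced yeast grown without galactose for full effect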
tim23-1 inh – growth inhibitors of tim23-1 mutant yeast, primary screen, luminescence, uHTS | inhibition, % at 20 µM | 1.3% of 330,000 active | S. cerevisiae tim23-1 growth, BacTiter-Glo luminescence, 24 h | AID 463212, 2010;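 active = growth inhibition of the mutant yeast at or above 50%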;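 also: temperature-sensitive mutant grown at 25 °C; plate controls were DMSO-treated mutant yeast for no effect and medium wells lacking yeast for full effect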
tim10-1 confirm – growth inhibitors of tim10-1 mutant yeast, confirmation, single concentration, luminescence, S. cerevisiae; shares compounds with tim10-1 inh; S. cerevisiae tim10-1 ts strain growth, BacTiter-Glo, 24 h; inhibition, % at 20 µM; 56% of 7,400 active; AID 463213, 2010;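 active = inhibition of yeast growth at or above a set limit in either of two repeat tests at 20 µM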;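 also: tim10-1 mutant grown at permissive 25 °C to find synthetic lethal compounds; 0% = DMSO yeast wells and 100% = medium wells without yeast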
Active calls of the source: *; . = no result shown. Most compounds without a hit are left out; they make up all but 4% or so of the library.

SMILES	tim10-1 inh	TIM10 inh	NALP1 yeast inh	NLRP3 yeast inh	tim23-1 inh	tim10-1 confirm
CCOc1ccc(N2C(=O)CC(N3CCN(c4ccc(Cl)cc4)CC3)C2=O)cc1 (stereo not given)	44.6*	2.3	7.8	17.0	16.4	24.1
COc1ccc(OCC(=O)NC2CCCN(Cc3ccc(Cl)cc3)C2)cc1 (stereo not given)	16.5	4.8	11.3	19.2	9.4	.
CC(C)(C)c1csc(SCC(=O)Nc2ccc(Cl)cn2)n1	42.6*	23.0	-5.2	28.2	38.1	30.4
C/C(=N\NC(=O)c1cccc(S(=O)(=O)N2CCCC2)c1)c1ccc(C)cc1	4.7	2.6	.	6.0	-8.4	.
Cc1ccc(Cc2cnc(NC(=O)C3CCCO3)s2)cc1 (stereo not given)	23.6	18.8	-6.8	19.9	32.6	.
Cc1ccc2c(c1)nnn2C1CCN(C(=O)NC23CC4CC(CC(C4)C2)C3)CC1	11.3	-11.1	38.8	0.1	3.0	.
O=C(NC1CCCC1)c1sc(=S)n2c1[nH]c(=O)c1ccccc12	46.8*	23.8	-9.1	-20.1	22.8	25.9
O=C(Oc1c(CN2CCOCC2)cc(Cl)c2cccnc12)c1ccccc1	50.8*	36.1	5.7	27.9	41.7	19.7
COC(=O)c1ccc(CNCC(O)COc2ccc(-c3ccccc3)cc2)cc1 (stereo not given)	-23.5	16.2	23.7	39.3	-32.2	.
CCSc1nc2c(cnn2-c2ccc(C)cc2)c(=O)[nH]1	40.9*	14.5	25.4	15.7	16.8	-5.7
COc1ccc(C2CC(c3cccs3)=NN2C(=O)CSC2=NN3CCCC(=O)N=C3S2)cc1 (stereo not given)	41.4*	23.8	28.0	2.8	42.6	22.9
Cc1ccc(SCCNC(=S)Nc2ccc(C)cc2C)cc1	44.2*	23.8	16.4	7.1	31.7	16.6
CCc1cccc(C)c1NC(=O)C1CCCN1C(=O)NCc1ccccc1 (stereo not given)	9.1	-14.0	15.4	2.5	-5.3	.
N#CCc1nn2c(-c3ccccc3)ccnc2c1C#N	43.0*	9.6	5.8	-7.5	29.5	27.5
CCn1c(C)c(C)c2cc(C(=O)N3CCc4ccccc4C3)ccc21	47.6*	27.5	-2.1	8.7	47.0	0.9
Cc1cc(C)c(OCC(=O)Nc2ccccc2N2CCOCC2)c(C)c1	46.5*	26.6	-1.6	14.2	29.7	32.5*
Cc1ccc(S(=O)(=O)N2CCC(C(=O)NCCc3ccccn3)CC2)cc1	10.2	-13.4	-3.2	-4.3	-2.0	.
C1CN(c2nc3nonc3nc2N2C[C@H]3CC[C@H]2C3)CCS1	16.6	-6.8	20.3	9.9	2.1	.
COc1ccc(OCc2cc(C(=O)N3CCN(C4CCCC4)CC3)no2)c(Cl)c1	43.3*	22.1	10.4	24.9	27.5	32.6*
CC(C)(C)C(=O)Nc1nnc(SCc2ccc(F)cc2)s1	49.9*	22.3	-6.4	30.1	35.6	44.3*
COC(C/C=C/C(=O)COCc1ccccc1)OC	46.1*	33.7	.	10.9	41.5	41.0*
Cc1nc2sc(-c3ccccc3)cc2c(=O)n1N	28.2	-7.8	-2.6	25.6	13.4	.
COc1ccc(C/C(C)=N/NC(=S)Nc2ccc(C(C)C)cc2)cc1	40.3*	9.8	7.6	7.2	34.0	24.6
CCC1CCCCN1C(=O)Cn1nc([N+](=O)[O-])c(Cl)c1C (stereo not given)	0.3	1.9	-1.7	7.7	16.2	.
CCC1CCc2sc(C(=O)N3CCCN(C)CC3)cc2C1 (stereo not given)	26.3	8.5	16.5	14.7	-7.0	.
SMILES	tim10-1 inh	TIM10 inh	NALP1 yeast inh	NLRP3 yeast inh	tim23-1 inh	tim10-1 confirm
Oc1ccc(Oc2ncc(Cl)cc2Cl)cc1	40.2*	8.9	30.2	35.6	37.0	33.8*
Cc1ccc(C(=O)NN2CCOCC2)cc1	10.8	-7.5	-15.6	-13.1	-7.0	.
CC12CCC(C(=O)NC(c3ccccc3)c3ccccc3)(OC1=O)C2(C)C (stereo not given)	42.0*	21.3	5.1	-1.2	38.7	29.5
CC(C)(O)C#Cc1ccc(C(=O)N2CCN(c3ccc(F)cc3)CC2)cc1	4.3	-3.2	-4.0	12.4	14.1	.
CCC(C)(C)n1nnnc1C(c1ccc(C)cc1)N1CCC(C)CC1 (stereo not given)	40.9*	38.2	-2.6	-13.2	45.3	35.6*
COc1cc(OC)cc(C(=O)N2CCCC(Nc3ccc(F)cc3)C2)c1 (stereo not given)	12.1	6.3	0.1	21.6	14.4	.
Cc1ccc(COc2ccsc2-c2n[nH]c(=S)n2C)cc1	39.9	29.8	3.7	-3.0	28.6	.
COc1ccc(-c2nnc(C)c3nocc23)cc1	4.0	1.0	11.9	12.9	2.6	.
C=C(C)C1CC=C(C)/C(=N/NC(=S)Nc2ccccc2)C1 (stereo not given)	40.8*	18.5	0.2	27.8	26.8	25.9
Cc1ccc(C)c(CSc2nnc(-c3ccccn3)n2N)c1	43.8*	22.3	18.3	22.3	29.9	29.9
CCOC(=O)C1=C(CN2CCN(C(=O)c3ccco3)CC2)NC(=O)NC1c1ccc(F)cc1 (stereo not given)	3.0	-12.6	19.1	10.4	-11.0	.
COc1ccc(-c2c(C#CC(C)(C)O)c3ccccc3n2C)cc1	23.1	8.6	.	10.0	25.4	.
O=C(NC1CC2CCC(C1)N2Cc1ccccc1)c1ccccc1Cl (stereo not given)	-7.9	-17.7	7.7	14.5	4.3	.
Cc1c(C(=O)N2CCN(c3ccc(C(F)(F)F)cn3)CC2)oc2ccccc12	40.7*	26.3	8.7	16.2	32.8	37.0*
O=C(CNC(=O)c1ccccc1)NCCCSc1ccccc1	-13.7	-10.4	.	5.8	4.6	.
CCOc1cc(/C=N/Nc2nc(-c3cccc(S(=O)(=O)N4CCCC4)c3)cs2)ccc1O	22.5	22.3	10.9	-30.2	3.4	.
O=c1c2ccccc2oc2cc(NCCCN3CCOCC3)ccc12	41.3*	-3.0	-4.6	16.8	5.6	7.1
COc1ccc2cc3cc(C(=O)NC4CC4)sc3nc2c1	4.1	15.1	19.2	18.7	3.3	.
O=C(Nc1ccc2nsnc2c1)c1cccs1	16.5	18.4	10.9	-9.9	19.3	.
CCOc1ccccc1C(=O)Nc1ccc2nc3n(c(=O)c2c1)CCCCC3	54.8*	9.8	10.5	24.7	38.8	4.5
S=C(Nc1ccccc1Cl)N(Cc1ccccc1)Cc1ccccn1	46.8*	2.5	5.7	-13.7	33.2	25.4
CCc1ccc(/C=C/c2c([N+](=O)[O-])c(=O)n(C)c(=O)n2C)cc1	40.2*	39.4	-5.2	34.1	40.9	34.6*
